Eight compounds from PubChem BioAssay (NCI) can be followed below.

Among the test systems are SR leukemia; RPMI-8226 leukemia; OVCAR-8 ovarian; OVCAR-5 ovarian; OVCAR-4 ovarian; SK-OV-3 ovarian; IGROV1 ovarian; OVCAR-3 ovarian; HS 578T breast; NCI/ADR-RES ovarian; T-47D breast; BT-549 breast; MDA-MB-435 melanoma; SW-620 colon; MCF7 breast; HCT-116 colon; HCC-2998 colon; KM12 colon.
Assay in all cases: NCI-60 one-dose screen, 48 h (100 = growth as untreated, 0 = no growth, -100 = all killed)
Holding throughout (settings): 10 µM unless noted

This is part of a sample that, as a whole, favours compounds with a hit. Of some 83,000 tested, about 20% had one in any assay.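 Negative percent growth values reflect cell death: -40 means 40% of the cells present at the start died, and -100 means all died.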 Unmarked numbers belong to inactive results. The source made the active and inactive calls. How the source made its calls: active means growth percent below 10; inactive means the rest.

Consider `COC12C=C/C(=C(/C(=O)OCc3csc(SC)n3)C(=O)CCCCCCCCC3(OC)C=C/C(=C(/C(=O)OCc4cnc(SC)s4)C(=O)CCCCCCCC1)O3)O2` (centres undefined), for which the growth in the experiment with SR leukemia is 1.64% (active); with RPMI-8226 leukemia it was 1.53% (active); in the experiment with OVCAR-8 ovarian, 27%; in the experiment on OVCAR-5 ovarian, 60%; with OVCAR-4 ovarian, 38.8%; in the experiment on SK-OV-3 ovarian it was 87.8%. In addition, the growth was 21% with IGROV1 ovarian; 21.5% in the experiment on OVCAR-3 ovarian; 57.2% with HS 578T breast; 81.3% in the experiment on NCI/ADR-RES ovarian; 41.9% in the experiment on T-47D breast; 31.7% in the experiment with BT-549 breast. In addition, the growth is 10% with MDA-MB-435 melanoma; 27.6% with SW-620 colon; 23.3% with MCF7 breast; 7.05% (active) with HCT-116 colon; -62.4% (active) with HCC-2998 colon; 18.1% in the experiment on KM12 colon.

Consider `COc1ccc(C(O)c2cc3c(N)c(C(=O)Nc4cccc5ccccc45)sc3nc2C)cc1` (centres undefined), for which the growth in the experiment on SR leukemia is 12.7%; in the experiment on RPMI-8226 leukemia it was 18.3%; in the experiment with OVCAR-8 ovarian, 10.9%; in the experiment with OVCAR-5 ovarian it was 21.5%; with OVCAR-4 ovarian it was 34.5%; in the experiment on SK-OV-3 ovarian it was 18.3%. Also, the growth with IGROV1 ovarian was 9.69% (active); in the experiment with OVCAR-3 ovarian, 0.772% (active); in the experiment with HS 578T breast it was -9.07% (active); in the experiment on NCI/ADR-RES ovarian it was 4.32% (active); in the experiment on T-47D breast, 44.2%; with BT-549 breast it was 8.08% (active). For the same compound, the growth with MDA-MB-435 melanoma is -17.1% (active); in the experiment on SW-620 colon, 18.8%; in the experiment with MCF7 breast, 11.3%; with HCT-116 colon, 6.27% (active); in the experiment on HCC-2998 colon, -38.8% (active); in the experiment with KM12 colon, -6.56% (active).

In the case of `O=C(O)c1cn(C2CC2)c2cc(N3CCN(C(=O)N/N=C/c4cccc5ccccc45)CC3)c(F)cc2c1=O`, the growth is 88.5% in the experiment on SR leukemia; 110% in the experiment with RPMI-8226 leukemia; 95.3% in the experiment with OVCAR-8 ovarian; 110% in the experiment with OVCAR-5 ovarian; 98.3% with OVCAR-4 ovarian; 87% with SK-OV-3 ovarian. The growth with IGROV1 ovarian was 94.5%; with OVCAR-3 ovarian it was 104%; in the experiment with HS 578T breast, 96.2%; in the experiment with NCI/ADR-RES ovarian, 105%; in the experiment on T-47D breast, 89.9%; with BT-549 breast it was 6.18% (active). Further, the growth in the experiment on MDA-MB-435 melanoma is 104%; in the experiment on SW-620 colon it was 109%; with MCF7 breast, 98.2%; in the experiment with HCT-116 colon, 14.8%; in the experiment on HCC-2998 colon, 107%; in the experiment on KM12 colon, 101%.

On to `O=C(NCCNC(c1ccccc1)C(NCCNC(=O)c1ccccc1)c1ccccc1)c1ccccc1` (centres undefined), for which the growth in the experiment with SR leukemia was 50.2%; in the experiment with RPMI-8226 leukemia it was 90.1%; in the experiment on OVCAR-8 ovarian, 78.9%; in the experiment with OVCAR-5 ovarian it was 83.8%; in the experiment with OVCAR-4 ovarian, 91.3%; in the experiment with SK-OV-3 ovarian, 99.9%. Also, the growth in the experiment with IGROV1 ovarian is 82.4%; with OVCAR-3 ovarian, 116%; with HS 578T breast, 115%; in the experiment on NCI/ADR-RES ovarian it was 76.6%; with T-47D breast, 97.8%; in the experiment with BT-549 breast, 96.4%. Moreover, the growth in the experiment with MDA-MB-435 melanoma was 114%; in the experiment with SW-620 colon it was 57.8%; in the experiment with MCF7 breast it was 70.7%; in the experiment with HCT-116 colon, 53.8%; in the experiment with HCC-2998 colon, 105%; in the experiment with KM12 colon, 100%.

For `CCOC(=O)C/C(=N\Nc1cc(=O)[nH]c2ccc(C)cc12)C(=O)OCC`, the growth in the experiment with SR leukemia is 46.4%; with RPMI-8226 leukemia, 91.3%; in the experiment on OVCAR-8 ovarian, 101%; in the experiment on OVCAR-5 ovarian, 104%; in the experiment with OVCAR-4 ovarian it was 106%; with SK-OV-3 ovarian, 126%. Besides, the growth in the experiment with IGROV1 ovarian was 98%; in the experiment on OVCAR-3 ovarian, 101%; in the experiment on HS 578T breast, 91.8%; in the experiment on NCI/ADR-RES ovarian it was 105%; in the experiment on T-47D breast, 107%; in the experiment on BT-549 breast it was 108%. The growth with MDA-MB-435 melanoma was 98.6%; in the experiment on SW-620 colon it was 94.8%; in the experiment on MCF7 breast, 94.8%; in the experiment with HCT-116 colon, 99.7%; in the experiment on HCC-2998 colon it was 102%; with KM12 colon, 100%.

Consider `CCOC(=O)NC(=S)n1oc(=O)c2ccccc21`, for which the growth is 114% in the experiment with SR leukemia; 101% with RPMI-8226 leukemia; 102% in the experiment with OVCAR-8 ovarian; 96.6% with OVCAR-5 ovarian; 96.5% in the experiment with OVCAR-4 ovarian; 104% with SK-OV-3 ovarian. Also, the growth is 100% in the experiment with IGROV1 ovarian; 105% in the experiment with OVCAR-3 ovarian; 104% in the experiment with HS 578T breast; 105% in the experiment on NCI/ADR-RES ovarian; 99.2% in the experiment on T-47D breast; 111% in the experiment on BT-549 breast. In addition, the growth in the experiment on MDA-MB-435 melanoma was 101%; in the experiment on SW-620 colon it was 97.5%; in the experiment on MCF7 breast, 100%; with HCT-116 colon it was 101%; with HCC-2998 colon it was 101%; in the experiment with KM12 colon, 103%.

As for `COc1cc2c(cc1OCCCN1CCN(C(=S)SCCC(C#N)(c3ccccc3)c3ccccc3)CC1)N=C[C@@H]1CCCN1C2=O`, the growth in the experiment on SR leukemia is -37.6% (active); in the experiment on RPMI-8226 leukemia it was -19.3% (active); in the experiment on OVCAR-8 ovarian, -0.777% (active); with OVCAR-5 ovarian it was -46.2% (active); in the experiment with OVCAR-4 ovarian, -19.2% (active); in the experiment on SK-OV-3 ovarian it was -7.04% (active). For the same compound, the growth in the experiment on IGROV1 ovarian was -89.4% (active); with OVCAR-3 ovarian, -89.3% (active); in the experiment with HS 578T breast, -54.4% (active); in the experiment on NCI/ADR-RES ovarian, 22.3%; in the experiment with T-47D breast, -50.5% (active); in the experiment on BT-549 breast it was -89.7% (active). Moreover, the growth in the experiment with MDA-MB-435 melanoma is -15.2% (active); in the experiment on SW-620 colon it was -100% (active); with MCF7 breast, -86.1% (active); in the experiment on HCT-116 colon, -93.5% (active); in the experiment on HCC-2998 colon, -86.8% (active); in the experiment with KM12 colon it was -75.1% (active).

Turning to `COc1ccc2cc(-c3nc4ccc(C)cn4c3NCc3ccco3)c(=O)[nH]c2c1`, the growth in the experiment with SR leukemia is 31.5%; in the experiment on RPMI-8226 leukemia it was 62.3%; in the experiment with OVCAR-8 ovarian it was 78.5%; in the experiment with OVCAR-5 ovarian, 70.8%; with OVCAR-4 ovarian, 69.3%; in the experiment with SK-OV-3 ovarian it was 78.1%. The growth in the experiment with IGROV1 ovarian is 63.4%; in the experiment on OVCAR-3 ovarian, 89.4%; with HS 578T breast, 65.3%; with NCI/ADR-RES ovarian it was 68.7%; with T-47D breast, 47.1%; in the experiment with BT-549 breast it was 66.1%. Also, the growth was 86.8% in the experiment on MDA-MB-435 melanoma; 87.1% in the experiment on SW-620 colon; 74.1% in the experiment with MCF7 breast; 57.5% with HCT-116 colon; 95.6% with HCC-2998 colon; 77.7% in the experiment with KM12 colon.
